Here are results for 6 compounds from PubChem BioAssay (NCATS).

The target of assay [1] is ATP-dependent DNA helicase Q1 (Homo sapiens) (UniProt P46063). The assay is described as follows: qHTS Validation Assay for Inhibitors of RecQ-Like Dna Helicase 1 (RECQ1) (AID 2353). Put shortly: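 50 nM RECQ1T1 preincubated 15 min with compound in Tris pH 8.0 buffer with MgCl2, DTT, Tween-20 and 2.5 ug/ml poly(dI-dC); started with 200 nM TAMRA/BHQ-2 forked duplex and 2 mM ATP. Unwinding read as fluorescence (525/598 nm), two reads 2 h apart.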
(In qHTS, concentration-response curves come from the screen itself.)

Assay [2] concerns the target RecQ-like DNA helicase BLM (Homo sapiens) (UniProt P54132). The assay is described as follows: qHTS Validation Assay for Inhibitors of Bloom's syndrome helicase (BLM) (AID 2364). The method in brief:
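Forked 20-bp duplex substrate (200 nM, TAMRA/BHQ-2) plus 2 mM ATP added after 15 min compound preincubation with 50 nM enzyme, pH 8.0, poly(dI-dC) 2.5 ug/ml. Strand separation followed by fluorescence (525/598 nm) over 2 h, normalized to enzyme-free and DMSO controls.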

A short description of assay [3]: Cytometric Cell-Based qHTS for Inhibitors of the mTORC1 Signaling Pathway in MEF (Tsc2-/-, p53-/-) Cells (AID 2660).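 Note: Tsc2 and p53 null MEFs carrying empty vector with compound for 24 h; percent of cells above a phospho-rpS6 to PI ratio cutoff in each well; series mostly up to about 38 µM.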 Put shortly: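 Immunofluorescence qHTS of rpS6 Ser235/236 phosphorylation: MEFs (Tsc2-/-, p53-/-) treated 24 h, 37 C, in DMEM + 10% FBS. Alexa-488 signal normalized to PI count, referenced to rapamycin (7.5 nM) and DMSO; PI cell number recorded for viability.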

Assay [4] can be described thus: High Content Imaging Cell-Based qHTS for Inhibitors of the mTORC1 Signaling Pathway in MEF (Tsc2-/-, p53-/-) Cells (AID 2666).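 Note: percent of cells scored positive for phospho-rpS6 Ser235/236 immunostaining by imaging.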 The method in brief: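 Cells were plated, dosed with compound after 24 hrs, and incubated another 24 hrs at 37 degree Celsius. Fixed cells were immunostained for phospho-rpS6 Ser235/236 and counterstained, and the normalized signal was scored as % active cells against rapamycin and DMSO controls.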

Assay [5] in a line: Cytometry Cell-Based qHTS for Inhibitors of the mTORC1 Signaling Pathway in MEF cells (AID 2668). Note: potency is the fitted concentration of half-maximal effect. The method in brief:
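In MEFs grown in DMEM + 10% FBS, a 24 hrs compound exposure preceded imaging of phospho-rpS6 Ser235/236 by laser-scanning cytometry.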

Assay [6] can be described thus: Validation screen for small molecules that induce DNA re-replication in MCF 10A normal breast cells (AID 463097). Note: nearly all actives have a fitted effect of over 60% in size. Note: potency is the fitted concentration of half-maximal effect. The method in brief:
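Following 48 hr compound incubation (37 C, 5% CO2), MCF 10A cells receive Hoechst for 40 min at 37 C. Nuclei are then scanned (excitation 405 nm, emission 500-530 nm) for total fluorescence intensity.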

Assay [7] has as its target Ubiquitin carboxyl-terminal hydrolase 2 (Homo sapiens) (UniProt O75604). The assay is described as follows: qHTS Validation Assay for Inhibitors of Ubiquitin-specific Protease USP2a Using CHOP2 as the Reporter (AID 463106). Put shortly:
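10nM USP2 core + cpd, 30min RT; add 25nM Ub-CHOP2/25nM substrate; 60min RT; FI 485/531nm. Buffer Tris pH 8.0, CaCl2, BME, CHAPS. Norm. to NEM = 100% inhibition; time-zero read flags fluorescent artifacts.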

Assay [8] deals with DNA polymerase III PolC-type (Bacillus subtilis (strain 168)) (UniProt P13267). Briefly: qHTS Validation Assay for the Inhibitors of DNA Replication in Gram-Positive Bacteria (AID 485295).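 Note: reconstituted holoenzyme with PolC plus beta clamp SSB and primase; PicoGreen fluorescence of double-stranded DNA made on primed circular M13 template; series mostly up to about 57 µM.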 The method in brief: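 Inhibition of DNA synthesis by the reconstituted PolC holoenzyme, monitored through PicoGreen staining of dsDNA formed from ssM13Gori, dNTPs and NTPs, with compound preincubation and room-temperature reaction.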

Assay [9] deals with Tumor susceptibility gene 101 protein (Homo sapiens) (UniProt Q99816). The assay is described as follows: qHTS Validation Assay for Iinhibitors of HIV-1 Budding by Blocking the Interaction of PTAP/TSG101 (AID 485342; calls by dose curve). The method in brief:
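Compound wells held the Tsg101 binding domain (10 uM) and a FITC-conjugated PTAP peptide (50 nM) in buffer at pH 7.5 containing 0.15 M NaCl and 0.01% Tween 20; polarization was recorded after 20 min, r.t.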

The nature of assay [10]: qHTS Validation Assay to Find Inhibitors of Chronic Active B-Cell Receptor Signaling (AID 485345; active = well fitted curve in the direction sought with a large enough effect in the main read-out, with a control signal flat, not every such curve was filed as active). Put shortly:
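Read-out: ratio of filter-corrected green (IkappaBalpha fusion) to red (native) luciferase signal in doxycycline-induced TMD8 cells after 4 h at 37C. Titration spanned 46 uM–3 nM; Data were normalised to basal cells and 10 uM MG-132 wells.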

Assay [11] has as its target Beta-2 adrenergic receptor (Homo sapiens) (UniProt P07550). Briefly: qHTS validation assay of beta-arrestin-biased ligands of beta2-adrenergic receptor (AID 485366). The method in brief: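 Arrestin-recruitment (Tango) reporter: ligand-bound beta2-AR recruits beta-arrestin, releasing tTA, which upregulates luciferase. Titrations of up to 46 microM incubated 18 hr at 37 degrees C before luminescent readout.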

Assay [12] concerns the target ATP-dependent 6-phosphofructokinase (Trypanosoma brucei brucei) (UniProt O15648). Briefly: qHTS Validation Assay to Find Inhibitors of T. brucei phosphofructokinase (AID 485368). Note: potency is the fitted concentration of half-maximal effect. The method in brief: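 Steps: substrate mix (0.5 mM F6P, 0.1 mM ATP, MgCl2, TEA pH 8.0); compound; 1.25 nM T. brucei PFK; 45 min RT; ATP depletion 10 min; ADP-to-ATP detection 10 min; luminescence read; curve fitting and classification.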

The nature of assay [13]: Quantitative high throughput screen for delayed death inhibitors of the malarial parasite plastid, 96 hour incubation (AID 488745).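 Note: luciferase-expressing P. falciparum in erythrocytes at 2% hematocrit and 0.1% parasitemia; series mostly up to about 29 µM; nearly all actives have a fitted effect of over 70% in size.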 Put shortly: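 Infected erythrocytes were added to compound in Albumax-supplemented RPMI 1640 at 0.1% parasitemia and 2% hematocrit (final), incubated 96 h at 37 C under 5% CO2, then luciferase reagent was added and luminescence measured.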

Assay [14] in a line: Quantitative high throughput screen for delayed death inhibitors of the malarial parasite plastid, 48 hour incubation (AID 488752). Note: nearly all actives have a fitted effect of over 65% in size. Put shortly: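 Readout is firefly luciferase luminescence from a reporter integrated into the parasite genome, with lower signal taken as inhibited growth. Infected red cells (0.1% parasitemia, 2% hematocrit final) are cultured with compound for one 48 h cycle at 37 C.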

The target in assay [15] is Thioredoxin reductase 1, cytoplasmic (Rattus norvegicus) (UniProt O89049). Briefly: qHTS Assay for Substrates of Mammalian Selenoprotein Thioredoxin Reductase 1 (TrxR1) (AID 488772).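 Note: NADPH fluorescence in the first read after selenite addition and not the 8 min delta; series mostly up to about 57 µM; a drop in NADPH fluorescence below the no-compound background marks a TrxR1 substrate.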 Put shortly:
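Quantitative HTS in Tris-HCl buffer at pH 7.5 with EDTA and Tween-20, using rat TrxR1, 400 uM NADPH and 400 uM selenite (final). A fall in initial NADPH fluorescence relative to background marked substrate behaviour.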

The target is the same in assay [16]. Briefly: qHTS Assay for Inhibitors of Mammalian Selenoprotein Thioredoxin Reductase 1 (TrxR1) (AID 488773).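 Note: drop in NADPH fluorescence over an 8 min run after selenite addition; series mostly up to about 57 µM; nearly all actives have a fitted effect of over 40% in size.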 The note with it: Potency: inhibition. Put shortly: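 Steps: enzyme (90 nM) plus NADPH (400 uM final), 5 min at ~22 deg C; compound added, 15 min; selenite (400 uM final) added; fluorescence followed for 8 min. Concentration-response curves derived from the normalized delta values.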

Assay [17] has as its target Flap endonuclease 1 (Homo sapiens) (UniProt P39748). The assay is described as follows: qHTS Validation Assay for the Inhibitors of Human Flap endonuclease 1 (FEN1) (AID 488816). The method in brief: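 Readings taken at 0 and 15 min after starting the reaction with 50 nM (final) substrate supplied the signal. Compounds had first sat with 10 nM FEN1 reagent for 15 min at room temperature. Values come from Hill-equation concentration-response fits.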

The nature of assay [18]: High Content Imaging Cell-Based qHTS for Inhibitors of the mTORC1 Signaling Pathway in MEF Cells (AID 2667). Note: potency is the fitted concentration of half-maximal effect. The method in brief:
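Immunofluorescence for rpS6 phosphorylation in MEFs of Tsc2-/-, p53-/- background rescued with WT Tsc2. Compound exposure lasted 24 hrs. Inhibition was scored against rapamycin-treated control wells.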

Assay [19] concerns the target M-phase phosphoprotein 8 (Homo sapiens) (UniProt Q99549). Briefly: qHTS Validation Assay for Inhibitors for MPP8 Chromodomain Interactions with Methylated Histone Tails (AID 488949). Note: nearly all actives have a fitted effect of over 55% in size. Note: potency is the fitted concentration of half-maximal effect. Put shortly:
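Chemiluminescent proximity assay: histidine-tag capture via nickel acceptor beads, biotin peptide via streptavidin donor beads. Protein and peptide each at 50 nM, pH 7.4, with 30 min incubations at room temperature for complex formation, compound exposure and bead binding.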

The target of assay [20] is Ferritin light chain (Equus caballus) (UniProt P02791). The assay is described as follows: qHTS Validation Assay for Identification of Novel General Anesthetics (AID 2323). Note: series mostly up to about 77 µM. The method in brief: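 Normalized fluorescence response, scaled between free 1-AMA and 1-AMA/apoferritin complex, fitted to a four-parameter Hill equation for concentration-effect values. Binding mix: 10 uM horse-spleen apoferritin, 50% saturated 1-AMA in PBS; read 380/535 nm after 10 min.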

Inconclusive results are not listed. A structure can be active in one record and inactive in another. The source made the active and inactive calls. Unless noted, calls come from the whole dose curve; as a rule, active = well fitted curve in the direction sought with a large enough effect; inconclusive = small, poorly fitted or top-dose-only effect, or another doubt; inactive = no such curve, though single readings can be large; an effect the other way counts as inactive or inconclusive.

Chain of DNA polymerase III PolC-type (Bacillus subtilis (strain 168)) (P13267 whole entry, looked up): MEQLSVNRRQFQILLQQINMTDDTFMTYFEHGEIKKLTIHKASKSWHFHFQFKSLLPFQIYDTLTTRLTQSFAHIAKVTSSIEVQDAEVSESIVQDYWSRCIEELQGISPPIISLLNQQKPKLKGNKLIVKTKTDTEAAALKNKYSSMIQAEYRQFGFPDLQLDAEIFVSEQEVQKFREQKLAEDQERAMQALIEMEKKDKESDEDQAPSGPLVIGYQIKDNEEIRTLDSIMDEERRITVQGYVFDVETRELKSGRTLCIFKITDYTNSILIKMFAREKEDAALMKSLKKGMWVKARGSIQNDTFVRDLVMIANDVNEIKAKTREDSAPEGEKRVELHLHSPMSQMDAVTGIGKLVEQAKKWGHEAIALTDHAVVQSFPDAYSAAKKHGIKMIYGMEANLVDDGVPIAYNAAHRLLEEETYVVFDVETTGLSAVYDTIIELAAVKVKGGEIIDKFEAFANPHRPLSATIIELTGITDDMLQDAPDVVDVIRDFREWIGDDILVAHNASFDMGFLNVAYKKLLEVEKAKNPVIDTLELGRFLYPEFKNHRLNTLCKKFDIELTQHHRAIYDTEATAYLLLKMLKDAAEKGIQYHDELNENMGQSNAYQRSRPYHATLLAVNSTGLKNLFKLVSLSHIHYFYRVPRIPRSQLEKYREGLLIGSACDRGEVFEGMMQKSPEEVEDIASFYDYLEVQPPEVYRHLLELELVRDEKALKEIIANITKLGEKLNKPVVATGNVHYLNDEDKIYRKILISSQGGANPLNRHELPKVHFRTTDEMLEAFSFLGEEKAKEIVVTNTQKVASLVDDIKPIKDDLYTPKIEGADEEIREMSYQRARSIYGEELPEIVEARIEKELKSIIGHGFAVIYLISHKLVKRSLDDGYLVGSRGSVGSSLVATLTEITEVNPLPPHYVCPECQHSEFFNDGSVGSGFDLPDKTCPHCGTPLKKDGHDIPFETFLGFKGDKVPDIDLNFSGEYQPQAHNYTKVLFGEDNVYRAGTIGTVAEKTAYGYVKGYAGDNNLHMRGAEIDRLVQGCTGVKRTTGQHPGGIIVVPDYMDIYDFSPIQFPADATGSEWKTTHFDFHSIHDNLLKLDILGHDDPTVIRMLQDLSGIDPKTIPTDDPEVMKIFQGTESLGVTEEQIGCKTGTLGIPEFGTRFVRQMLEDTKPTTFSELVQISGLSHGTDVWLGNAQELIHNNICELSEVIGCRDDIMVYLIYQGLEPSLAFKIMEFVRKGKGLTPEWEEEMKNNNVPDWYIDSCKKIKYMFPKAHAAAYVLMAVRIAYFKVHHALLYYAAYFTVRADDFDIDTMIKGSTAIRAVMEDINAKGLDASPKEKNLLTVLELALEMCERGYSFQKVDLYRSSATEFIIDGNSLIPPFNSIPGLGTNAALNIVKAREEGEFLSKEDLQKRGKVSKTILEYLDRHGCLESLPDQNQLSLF
Chain of Thioredoxin reductase 1, cytoplasmic (Rattus norvegicus) (O89049 whole entry, looked up): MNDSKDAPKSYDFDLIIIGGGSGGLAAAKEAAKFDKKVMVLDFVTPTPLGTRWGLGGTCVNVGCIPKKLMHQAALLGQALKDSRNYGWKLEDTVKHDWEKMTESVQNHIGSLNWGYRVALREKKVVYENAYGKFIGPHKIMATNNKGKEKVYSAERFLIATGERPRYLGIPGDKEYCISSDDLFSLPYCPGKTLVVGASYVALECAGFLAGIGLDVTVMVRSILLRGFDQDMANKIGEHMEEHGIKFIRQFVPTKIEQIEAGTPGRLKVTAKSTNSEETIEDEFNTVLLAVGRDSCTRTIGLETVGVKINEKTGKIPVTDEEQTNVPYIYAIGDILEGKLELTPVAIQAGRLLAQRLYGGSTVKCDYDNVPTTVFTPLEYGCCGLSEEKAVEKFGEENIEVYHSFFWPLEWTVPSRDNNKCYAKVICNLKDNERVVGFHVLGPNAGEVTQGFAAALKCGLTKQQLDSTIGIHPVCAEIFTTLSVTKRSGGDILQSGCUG
Chain of Beta-2 adrenergic receptor (Homo sapiens) (P07550 whole entry, looked up): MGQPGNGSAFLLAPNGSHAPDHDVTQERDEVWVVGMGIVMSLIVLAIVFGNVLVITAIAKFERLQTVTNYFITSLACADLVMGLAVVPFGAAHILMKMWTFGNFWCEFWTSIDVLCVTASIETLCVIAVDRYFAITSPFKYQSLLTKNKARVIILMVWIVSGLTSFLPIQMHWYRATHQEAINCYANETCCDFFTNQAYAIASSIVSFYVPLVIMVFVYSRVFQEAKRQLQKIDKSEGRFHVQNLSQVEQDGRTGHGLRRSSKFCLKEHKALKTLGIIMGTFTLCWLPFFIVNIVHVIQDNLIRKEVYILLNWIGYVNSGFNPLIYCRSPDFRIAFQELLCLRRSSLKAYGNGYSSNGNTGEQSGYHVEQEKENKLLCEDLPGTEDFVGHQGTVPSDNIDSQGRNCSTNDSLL
Chain of ATP-dependent 6-phosphofructokinase (Trypanosoma brucei brucei) (O15648 whole entry, looked up): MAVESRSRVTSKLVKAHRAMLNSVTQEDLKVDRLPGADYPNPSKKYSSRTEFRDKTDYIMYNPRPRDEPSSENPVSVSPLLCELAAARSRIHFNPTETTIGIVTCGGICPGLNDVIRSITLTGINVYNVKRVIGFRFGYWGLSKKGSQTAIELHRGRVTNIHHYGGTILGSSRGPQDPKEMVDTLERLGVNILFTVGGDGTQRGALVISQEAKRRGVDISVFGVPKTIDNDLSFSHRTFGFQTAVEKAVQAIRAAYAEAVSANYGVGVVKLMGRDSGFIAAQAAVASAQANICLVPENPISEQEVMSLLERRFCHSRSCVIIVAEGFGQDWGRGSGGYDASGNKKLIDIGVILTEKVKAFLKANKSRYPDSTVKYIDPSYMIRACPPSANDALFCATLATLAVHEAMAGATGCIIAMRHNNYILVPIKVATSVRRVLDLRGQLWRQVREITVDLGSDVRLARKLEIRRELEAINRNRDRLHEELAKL
Chain of RecQ-like DNA helicase BLM (Homo sapiens) (P54132 whole entry, looked up): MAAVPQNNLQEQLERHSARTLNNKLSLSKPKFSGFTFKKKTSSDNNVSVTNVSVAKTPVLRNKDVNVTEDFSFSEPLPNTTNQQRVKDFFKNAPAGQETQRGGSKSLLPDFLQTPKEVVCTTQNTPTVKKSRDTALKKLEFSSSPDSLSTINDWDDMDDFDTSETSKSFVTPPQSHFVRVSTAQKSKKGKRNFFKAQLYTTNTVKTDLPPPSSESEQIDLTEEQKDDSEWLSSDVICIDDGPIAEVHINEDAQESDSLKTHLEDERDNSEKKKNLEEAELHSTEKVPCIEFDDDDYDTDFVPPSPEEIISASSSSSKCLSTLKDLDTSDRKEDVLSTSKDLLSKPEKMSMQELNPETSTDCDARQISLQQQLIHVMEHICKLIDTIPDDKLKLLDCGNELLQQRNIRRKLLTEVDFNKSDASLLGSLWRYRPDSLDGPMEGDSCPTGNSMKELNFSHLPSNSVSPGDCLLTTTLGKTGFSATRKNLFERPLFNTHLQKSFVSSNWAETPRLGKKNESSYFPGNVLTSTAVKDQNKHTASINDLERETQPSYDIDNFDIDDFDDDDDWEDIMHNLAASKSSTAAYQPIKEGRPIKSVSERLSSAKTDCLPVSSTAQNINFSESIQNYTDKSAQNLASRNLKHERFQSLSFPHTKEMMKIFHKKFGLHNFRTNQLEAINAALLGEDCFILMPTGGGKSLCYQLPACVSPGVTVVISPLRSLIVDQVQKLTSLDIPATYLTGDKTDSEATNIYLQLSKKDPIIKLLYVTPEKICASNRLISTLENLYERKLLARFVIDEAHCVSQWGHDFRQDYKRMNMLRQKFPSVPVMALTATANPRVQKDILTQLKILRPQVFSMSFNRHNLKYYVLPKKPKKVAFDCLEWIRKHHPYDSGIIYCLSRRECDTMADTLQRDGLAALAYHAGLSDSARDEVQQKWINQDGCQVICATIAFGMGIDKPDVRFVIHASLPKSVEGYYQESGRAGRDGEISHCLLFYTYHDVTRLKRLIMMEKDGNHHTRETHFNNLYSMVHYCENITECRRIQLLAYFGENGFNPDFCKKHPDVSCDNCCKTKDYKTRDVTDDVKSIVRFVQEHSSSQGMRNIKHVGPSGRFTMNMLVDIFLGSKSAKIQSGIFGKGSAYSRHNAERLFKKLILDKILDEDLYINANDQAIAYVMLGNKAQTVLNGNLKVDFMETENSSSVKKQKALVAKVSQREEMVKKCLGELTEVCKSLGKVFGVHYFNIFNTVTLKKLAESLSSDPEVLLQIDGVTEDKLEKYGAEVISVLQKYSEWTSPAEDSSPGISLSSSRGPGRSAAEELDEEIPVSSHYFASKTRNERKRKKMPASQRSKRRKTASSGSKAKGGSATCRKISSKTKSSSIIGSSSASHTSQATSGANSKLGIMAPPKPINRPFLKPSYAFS
Chain of Flap endonuclease 1 (Homo sapiens) (P39748 whole entry, looked up): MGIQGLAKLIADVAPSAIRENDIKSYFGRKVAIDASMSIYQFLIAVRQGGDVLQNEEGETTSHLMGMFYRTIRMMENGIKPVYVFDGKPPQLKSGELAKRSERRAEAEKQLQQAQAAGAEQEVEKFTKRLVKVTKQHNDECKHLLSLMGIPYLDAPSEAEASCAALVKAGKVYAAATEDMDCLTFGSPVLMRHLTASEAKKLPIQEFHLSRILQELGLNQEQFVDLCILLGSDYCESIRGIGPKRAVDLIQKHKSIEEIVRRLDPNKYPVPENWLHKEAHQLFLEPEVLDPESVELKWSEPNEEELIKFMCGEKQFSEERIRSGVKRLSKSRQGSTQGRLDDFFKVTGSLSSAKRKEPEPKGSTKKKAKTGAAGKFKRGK
Chain of Tumor susceptibility gene 101 protein (Homo sapiens) (Q99816 whole entry, looked up, the tested form may be a part): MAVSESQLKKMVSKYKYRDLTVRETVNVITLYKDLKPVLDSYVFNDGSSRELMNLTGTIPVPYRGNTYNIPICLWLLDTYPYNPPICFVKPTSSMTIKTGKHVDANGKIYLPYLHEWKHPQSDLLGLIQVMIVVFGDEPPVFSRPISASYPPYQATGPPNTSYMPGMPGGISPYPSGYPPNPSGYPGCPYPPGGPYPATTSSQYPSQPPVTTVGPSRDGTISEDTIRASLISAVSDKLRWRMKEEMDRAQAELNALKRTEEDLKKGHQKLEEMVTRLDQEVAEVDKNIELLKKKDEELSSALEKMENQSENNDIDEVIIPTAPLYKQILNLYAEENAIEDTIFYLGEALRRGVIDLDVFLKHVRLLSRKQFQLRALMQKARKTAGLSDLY

For the compound `CC(C)C(=O)Nc1ccc([N+](=O)[O-])c(C(F)(F)F)c1`, the Potency result in assay [1], in assay [2], in assay [4], in [5], in [6] and in assay [7] was “inactive” each time. The Potency entry in assay [8], in [10], in assay [12], in assay [13], in assay [14] and in assay [16] was “inactive” each time. Further, in [17], the Potency entry is “inactive”. Further, the compound was classed as inactive in assay [3], in assay [9], in assay [11] and in [15].

For `O=C(Nc1ccc([N+](=O)[O-])cc1Cl)c1cc(Cl)ccc1O`, the Potency entry in assay [1], in assay [4], in assay [7], in assay [8], in assay [12] and in [16] was “inactive” each time. Moreover, the Potency result in [17] and in assay [19] was “inactive” each time. Besides, the result in assay [3], in [9], in assay [11] and in assay [15] was inactive. For the same compound, the Potency is 2.07 µM (active) in [18], 1.17 µM (active) in assay [5] and 0.316 µM (active) in assay [6].

Regarding `COc1cc2c(c(OC)c1OC)-c1ccc(OC)c(=O)cc1[C@@H](NC(C)=O)CC2`, the Potency entry in [1], in assay [2], in assay [4], in assay [18], in [5] and in [8] was “inactive” in each case. Moreover, the Potency result in [13], in [14] and in assay [19] was “inactive” each time. The compound was called inactive in assay [3], in assay [9], in assay [11] and in [15].

For the compound `CN(Cc1cnc2nc(N)nc(N)c2n1)c1ccc(C(=O)N[C@@H](CCC(=O)O)C(=O)O)cc1`, the Potency result in [1], in assay [4], in assay [5], in assay [6], in [8] and in [10] was “inactive” throughout. The Potency result in assay [13], in assay [14], in assay [16] and in assay [17] was “inactive” throughout. The outcome in [3], in assay [9], in assay [11] and in assay [15] was inactive. The Potency in assay [12] was 37.9 µM (active); in [19] it was 79.4 µM (active) and inactive.

Regarding `CCOC(=O)c1ncn2c1CN(C)C(=O)c1cc(F)ccc1-2`, the Potency entry in assay [1], in assay [4], in assay [5], in assay [6], in assay [7] and in [8] was “inactive” in each case. Further, the Potency entry in [10], in assay [12], in assay [13], in assay [16] and in assay [19] was “inactive” in each case. In addition, the result in assay [3], in assay [9] and in assay [11] was inactive.

`NCCCCCC(=O)O`: the Potency entry in assay [20], in assay [2], in assay [4], in assay [18], in assay [5] and in assay [6] was “inactive” each time. The Potency result in assay [8], in assay [10], in assay [12], in [13], in [14] and in assay [16] was “inactive” in each case. The Potency entry in assay [17] and in assay [19] was “inactive” throughout. For the same compound, the result in [3], in [9], in [11] and in [15] was inactive.
